# Measurements published in PubChem BioAssay AID1259412 (Laboratorio de Genomica e Expressao (LGE), UNICAMP, 2018).
# Calls of active or inactive are those of the source. No rule for the calls is given here.
# Legend:
# [1] = alternative oxidase inhibition and growth effect – profiling panel (AID 1259412); settings: AOX-dependent respiration, at 500 µM; for growth (% of control): O2 uptake, measured here: growth; for O2 uptake (% of control): measured here: O2 uptake, control condition (no AOX);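 as to growth (% of control): growth monitored over 72 h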
# [2] = tested on: alternative oxidase (AOX); experiment: as above; settings: AOX-dependent respiration, at 500 µM, stronger effect = lower value
# [3] = AOX-dependent treatment condition, stronger effect = lower value
Structure (SMILES),"growth (% of control) [1, 3] [%]",growth (% of control) ([1]; control condition) [%],O2 uptake (% of control) ([1]; stronger effect = lower value) [%],O2 uptake (% of control) [2]
O=C(Nc1cccc(I)c1)c1cccc(F)c1,67.2,97.5,77.3,21.9% (active)
O=C(Nc1cccc(Br)c1)c1cccc(Cl)c1,65.4,91.3,95.9,12% (active)
O=C(Nc1cccc(C(F)(F)F)c1)c1cccc(F)c1,7.63,35.2,83,13.8% (active)
O=C(NCc1ccc2c(c1)OCO2)c1cccc(Br)c1,88,82.8,94.7,24.4% (active)
O=C(NCc1ccc2c(c1)OCO2)c1cccc(I)c1,99.2,97.5,99.1,26.3% (active)
COc1cc(NC(=O)c2cccc(Cl)c2)cc(OC)c1OC,82.2,78,97.8,81.5% (active)
O=C(Nc1cccc(Cl)c1)c1cccc(I)c1,73,88.6,80.5,15.4% (active)
O=C(Nc1ccccc1)c1cccc(Br)c1,75,91.1,89.6,19.3% (active)
CCN(CC)CCNC(=O)c1ccccc1,92.5,87.9,95.7,78.4% (active)
O=C(Nc1cccc(Cl)c1)c1cccc(Br)c1,71.8,101,85,15% (active)
N#Cc1cccc(C(=O)Nc2cccc(NC(=O)c3cccc(C#N)c3)c2)c1,91.4,132,107,95.1%
COc1cc(NC(=O)c2cccc(F)c2)cc(OC)c1OC,92.8,80.8,93.1,98.7% (inactive)
COc1cccc(C(=O)Nc2ccc(N3CCOCC3)cc2)c1,86.1,86.6,102,92.3%
O=C(Nc1cccc(I)c1)c1ccccc1I,112,94.8,84,13.1% (active)
COc1cc(NC(=O)c2ccccc2)cc(OC)c1OC,84.6,76,95.8,61.1% (active)
N#Cc1cccc(C(=O)Nc2cccc(OCc3ccccc3)c2)c1,108,90.3,90.1,39.1% (active)
O=C(Nc1cccc(F)c1)c1cccc(Br)c1,23.1,88,73.7,28.7% (active)
Nc1cccc(S(=O)(=O)c2cccc(NC(=O)c3cccc(F)c3)c2)c1,84,106,104,101% (inactive)
N#Cc1cccc(C(=O)Nc2ccc(N3CCOCC3)cc2)c1,96.5,92.2,105,90.5% (inactive)
O=C(Nc1cccc(F)c1)c1cccc(F)c1,23,78.7,103,52.3% (active)

Structure (SMILES),"growth (% of control) [1, 3] [%]",growth (% of control) ([1]; control condition) [%],O2 uptake (% of control) ([1]; stronger effect = lower value) [%],O2 uptake (% of control) [2]
NC(=O)c1ccccc1NC(=O)c1cccc(F)c1,88.1,94.5,85.1,81% (inactive)
Cc1cccc(C(=O)Nc2cccc(OCc3ccccc3)c2)c1,93.7,109,108,67.8% (active)
O=C(Nc1cccc(C(F)(F)F)c1)c1ccccc1,38.9,71.4,84,16.8% (active)
O=C(Nc1cccc(OCc2ccccc2)c1)c1ccccc1,99.7,117,90.5,38.2% (active)
O=C(Nc1cccc(I)c1)c1cccc(Cl)c1,63.1,82.8,88.3,13.2% (active)
O=C(Nc1cccc(F)c1)c1cccc(I)c1,64.5,86.5,76,23.7% (active)
O=C(Nc1cccc(Br)c1)c1ccccc1I,57.8,98.8,81,10.4% (active)
O=C(Nc1cccc([N+](=O)[O-])c1)c1cccc(Br)c1,74.5,80.8,95.1,23.6% (active)
Cc1cccc(C(=O)Nc2ccccc2C(N)=O)c1,74.2,73.9,92.4,60.2% (active)
Cc1cccc(C(=O)Nc2cccc(C(F)(F)F)c2)c1,54.5,88.4,101,15.2% (active)
O=C(Nc1cccc(Br)c1)c1cccc(I)c1,103,98.1,89.6,20.2% (active)
O=C(Nc1cccc(Cl)c1)c1cccc(F)c1,17.8,60.1,78.3,24.6% (active)
COc1cccc(C(=O)NCc2ccc3c(c2)OCO3)c1,46.4,57,95.8,36.4% (active)
Cc1cccc(C(=O)Nc2cccc([N+](=O)[O-])c2)c1,36.7,80.2,98.8,34.3% (active)
N#Cc1cccc(C(=O)Nc2cccc(Cl)c2)c1,54.1,87.1,87.4,27.6% (active)
Cc1cccc(C(=O)Nc2cccc(F)c2)c1,0.51,43.4,87.8,30.7% (active)
COc1cc(NC(=O)c2cccc(C)c2)cc(OC)c1OC,85.5,96.2,83.6,66.4% (active)
NC(=O)c1ccccc1NC(=O)c1ccccc1,84.2,88.6,93.9,91.2%
COc1cccc(C(=O)Nc2cccc(Br)c2)c1,51.9,92,85.8,27.5% (active)
